Screen size: about 69,000 compounds; about 8,600 (12%) showed an effect of 50% or more. The full list was thinned out, with strong results kept by preference.
system: Plasmodium berghei; test: Screen against P. berghei liver stage (PbLuc), transformed with Luciferase, at 10uM; assay type: functional, HepG2; conditions: tested at 10 uM

| Compound | INHIBITION |
| --- | --- |
| COc1ncccc1CN1Cc2nccn2CC(Cn2cccn2)C1 (centres undefined) | 24.9% |
| CN(CC(N)=O)CC(=O)N1CC=C(c2ccccc2)CC1 | -46.4% |
| CCOc1cccc(CCNC(=O)Cc2cccc(O)c2)n1 | 37.2% |
| CCCS(=O)(=O)NCC1OCCc2cn(CC3CCOCC3)nc21 (centres undefined) | 55.5% |
| c1ccc(CN2CCCC(c3nccnc3-n3ccnc3)C2)cc1 (centres undefined) | 33.5% |
| COc1ccnc(N2C[C@@H](NS(=O)(=O)N(C)C)[C@H](C(C)C)C2)n1 | -15.6% |
| CSc1ncccc1C(=O)Nc1ccc(Cn2ccccc2=O)cc1 | 9.16% |
| CSCCC(C)(O)CNC(=O)c1ccsc1 (centres undefined) | 8.61% |
| O=C(NCc1csc(Br)c1)c1cnccn1 | -43.6% |
| Cc1n[nH]c(C)c1CCC(=O)N(C)Cc1cn[nH]c1-c1ccc(F)cc1 | 11.8% |
| CCc1ncc(C(=O)N(CC)CCOC)cn1 | 29.2% |
| Cn1ccnc1CN1CCCN(C(=O)CC(C2CC2)C2CC2)CC1 | 50.3% |
| CCCN1CCN(C(=O)c2cc[nH]n2)[C@H]2CS(=O)(=O)C[C@H]21 | 53.9% |
| CC1CCN(C(=O)CSCc2nc(C3CC3)no2)CC1 | -42.2% |
| CCc1noc(C(C)N2CCC(N3CCCC3)CC2)n1 (centres undefined) | 50.4% |
| CS(=O)(=O)NC1CCN(C(=O)NCc2cc[nH]n2)CC1 | 8.64% |
| CN1CCCC(c2cccc(CCC(=O)NCC3(C)COC3)n2)C1 (centres undefined) | 13% |
| Cc1cc(CNC(=O)NC(C)c2ccncc2)no1 (centres undefined) | 11.8% |
| Cc1nc(C2CCCN2C(=O)c2ccc(N(C)C)nn2)no1 (centres undefined) | -16.98% |
| CCNC(=O)CCCC(=O)N1CCc2cc(Cl)cc(Cl)c2C1 | -4.52% |
| COCCN1CCC2(CC1)CC(NCc1cncn1C)c1ccccc12 (centres undefined) | 54.1% |
| O=C(NCc1ccco1)[C@H]1C[C@@H]2CCN(c3cccc(F)c3)C[C@H]2O1 | 44.1% |
| CC(C)c1ccc(S(=O)(=O)NC2(CC(N)=O)CCC2)cc1 | 37.7% |
| Cc1nn(C)c(Cl)c1C1CCCN1C(=O)c1ccoc1C (centres undefined) | -29.1% |
| N[C@H]1CN(C(=O)CCC(F)(F)F)C[C@@H]1c1ccccc1 | 36.5% |
| CC(C)c1nc(C2CCCN2CCNS(C)(=O)=O)no1 (centres undefined) | 23.8% |

| Compound | INHIBITION |
| --- | --- |
| Cc1cnc2n(c1=O)CC(C(=O)NCc1ccccc1Cl)CS2 (centres undefined) | 65.9% |
| CCN(Cc1ccc(C(C)=O)cc1)CC1CCOCC1 | 14.6% |
| CN(C)S(=O)(=O)N1C[C@@H](OCc2ccccn2)[C@H]2OCCC[C@H]21 | 56.1% |
| Cc1ccsc1CN1CCc2c(nc(N3CCCCC3C)[nH]c2=O)C1 (centres undefined) | 85.7% |
| C/C(NC(=O)c1ccccn1)=C1\C(=O)C[C@@H]2[C@H]1C2(C)C | 9.41% |
| CCc1cc(N2CCCC(c3noc(CC)n3)C2)ncn1 (centres undefined) | 58.5% |
| Cc1cnn(CC(=O)N2CCC(c3ccn4nccc4n3)CC2)c1 | 32.7% |
| CCc1ccc(C(=O)N2CCCN(Cc3csc(CC)n3)CC2)o1 | -7.25% |
| c1ccc(OCc2noc3c2CN(c2ncccn2)CC3)nc1 | 24.6% |
| CC(=O)Nc1ccc(CNc2cccc(CS(C)(=O)=O)c2)cc1 | 34.6% |
| CC(C)NC(=O)N1CCC2(C1)CN(c1ccsc1)C(=O)CN2C (centres undefined) | 27.9% |
| CNc1nc(N2CCN(CC=C(C)C)C(CCO)C2)nc2c1CCC2 (centres undefined) | 68.6% |
| Cc1ncc2c(n1)CN(C=C1NN=C(c3occc3C)O1)CC2 | 47.6% |
| COCCCC(=O)Nc1cccnc1N1CCCCC1 | 35.1% |
| c1cnc2c(c1)cc([C@@H]1CCCO1)n2CCN1CCOCC1 | 0.301% |
| COc1ccc(C(C)Nc2ncc(C(N)=O)cc2Cl)cc1F (centres undefined) | -138% |
| CN(C)[C@H]1COC[C@@H]2CN(Cc3ccc4c(c3)OCO4)C[C@@H]21 | 12.1% |
| COc1cc(CNCCn2cc(C)cn2)cc2c1OCCO2 | 17.8% |
| COCCCN(Cc1ccc(F)cc1Cl)C1CCS(=O)(=O)C1 (centres undefined) | 34.9% |
| CCN(Cc1ccco1)C(C)c1nc(C(C)(C)C)no1 (centres undefined) | 2.9% |
| NC(=O)NCC(=O)N1CCC2(CC1)c1ccccc1CC2O (centres undefined) | 28.3% |
| O=C(C1CCCN(Cc2cccnc2)C1)N1CCc2sccc2C1 (centres undefined) | 55.5% |
| Cc1cc(C)n(-c2cncc(NCCNC(=O)C(C)C)n2)n1 | -23.5% |
| Cc1csc(NC(=O)c2ccc(NC(=O)N3CCOCC3)cc2)n1 | -37.4% |
| CN(Cc1ccncc1)CC1CCCN(CCc2ccc(Cl)cc2)C1 (centres undefined) | 65.9% |
| COc1cc(C2(C(=O)N3CCN(CC(C)O)CC3)CC2)ccc1C (centres undefined) | -17.8% |

| Compound | INHIBITION |
| --- | --- |
| CC(O)CN(C(=O)NC1CCN(CC2CCCCC2)CC1)C(C)C (centres undefined) | 21.2% |
| O=C(CCc1ccsc1)NCc1ccnc(OC2CCOCC2)c1 | -8.91% |
| COC(=O)CCn1ccc(=O)c2ccc(OC)cc21 | -7.53% |
| CC(C)c1nccc(-c2nccn2CCN(C)S(C)(=O)=O)n1 | -21.9% |
| CNC(=O)CN1CCC(NC(=O)N(C)Cc2c(C)noc2C)CC1 | 34.25% |
| Cc1nsc(C(=O)NCCc2ccc(F)cc2)n1 | -10.6% |
| Cc1nc(C)n(C2CCCN(C(=O)c3ccc(O)nc3)C2)n1 (centres undefined) | 16.1% |
| CN(C)[C@H]1CN(C(=O)c2ccc3sc4c(c3c2)CCNC4=O)C[C@@H]1O | -26% |
| CN(CC(=O)N1CCN(CC(C)(C)O)CC1)c1ccc(Cl)cn1 | 25% |
| CCC(NC(=O)c1cnc(-c2cccnc2)nc1)c1ccnn1C (centres undefined) | -31.4% |
| CN1CCN([C@@H]2CCN(CC3CCOC3)[C@H]2Cc2cnn(C)c2)CC1 (some centres undefined) | -10.5% |
| CN(C)CCCNC(=O)c1ccc(N(C)S(C)(=O)=O)cc1Cl | 64.1% |
| COc1ccccc1OCCNCCn1cccn1 | 19.4% |
| CCCc1nc(CN(CC)C(=O)c2ccc(OC)c(OC)c2)no1 | 30.1% |
| CN1CCN(C(=O)c2ccc3c(c2)[nH]c(=O)n3C2CCCC2)CC1 | 58.2% |
| Cc1cnn(CC2CCCN2Cc2nnc(C3CC3)o2)c1 (centres undefined) | 2.3% |
| COc1cccc(CC(=O)N2CCCC2c2nc(C)c(F)c(O)n2)c1 (centres undefined) | 3.91% |
| Cc1cnccc1NCCNC(=O)[C@H]1CNC[C@H](C(=O)N2CCCC2)C1 | 15.9% |
| CC(CN1CCOCC1)OC(=O)c1ccccc1Cl (centres undefined) | 35.8% |
| Cc1nc(N2C[C@@H](CN3CCCCC3)[C@@H](CO)C2)c2sccc2n1 | 46.4% |
| Cc1cc2c(cc1Cl)C=CC1(CCN(CC(=O)N3CCCC3)CC1)O2 | 85.5% |
| N#Cc1cccc(S(=O)(=O)NC(=O)c2csc(-c3ccco3)n2)c1 | 24.3% |
| Cc1noc(C(C)C)c1C(=O)NS(=O)(=O)c1ccc(Cl)cc1 | -28.4% |
| CCCS(=O)(=O)N1CCO[C@H]2[C@H](OCc3ccccn3)CC[C@@H]21 | 33.5% |
| O=c1cc(Cn2ccnc2)nc2n1CCCN(Cc1ccc(F)cc1)C2 | -3.52% |
| COC(=O)c1ccc(S(=O)(=O)NC2CNC(=O)C2)cc1 (centres undefined) | 60.6% |

| Compound | INHIBITION |
| --- | --- |
| O=C(NCCC1CCN(CC(F)(F)F)CC1)C1COCCO1 (centres undefined) | 21.8% |
| Cc1ccc(NC(=O)C2CSCN2C(=O)c2cnccn2)cc1C (centres undefined) | 23.25% |
| CN(C)CCN1CCN(C)C2(CCN(c3nccs3)CC2)C1=O | 17.2% |
| Cc1cnn(CC2CCCN2CCCS(C)(=O)=O)c1 (centres undefined) | 13.3% |
| c1ccc2sc(N3CCCN(c4ncnc5c4CCNC5)CC3)nc2c1 | 74.5% |
| CCC(=O)NCCc1cc(N2CCN(C(C)=O)CC2)nc(C2CC2)n1 | 51.2% |
| CN(C)c1cc(C(=O)N2CCCN(Cc3nccn3C)CC2)ccn1 | 29.2% |
| O=C(CCCN1C(=O)CCC1=O)NCC1(c2ccccc2)CCC1 | -9.37% |
| CS(=O)(=O)NC1CCCN(C(=O)COCc2ccccc2)C1 (centres undefined) | -75.98% |
| Cc1ncncc1C(=O)N1CCCC(n2ccnc2C)C1 (centres undefined) | -20.1% |
| Cc1cc(C)n(C2CN(c3ncnc4c3CCNCC4)C2)n1 | 40.5% |
| Cc1ncc(C(=O)OCC2CCN(c3ccccc3)C2)s1 (centres undefined) | 58.5% |
| COc1ccc2c(c1)CN(CC1CC1)C(=O)CCN2CC(C)(C)O | 23.7% |
| COc1ccc(C2=NOC(CO)C2)cc1 (centres undefined) | 35.8% |
| CCN(C)c1ncnc2c1CCN(C(=O)N1CCCC1)CC2 | -21.3% |
| COc1ccc(OC)c(CN2CCCCCC2c2cccs2)c1 (centres undefined) | 50.5% |
| CC(C)Nc1ncccc1C(=O)NCc1ccnn1C | 43% |
| CC(C)NC(=O)[C@@H]1C[C@H]2OCC[C@H]2N(Cc2ccc3ccccc3n2)C1 | 19.4% |
| O=C(N1CCCC1)N1CCC[C@]2(C[C@@H](OCc3ccncc3)CO2)C1 | 53.9% |
| CCC(=O)N1CCC(c2nc(C)c3c(n2)N(C)CCC3)CC1 | 34.1% |
| COCCN1CCO[C@H]2[C@H](OCc3cccc(C)n3)CC[C@@H]21 | -8.25% |
| CCOc1ccccc1CNCC1CCN(CC(C)O)CC1 (centres undefined) | 28.7% |
| CCc1nc(CN(C)CC(c2cccs2)N2CCOCC2)no1 (centres undefined) | 36.4% |
| COc1nn(C)c2c1CCCN(C(=O)c1cccc(C)n1)C2 | 31.2% |
| CC(C)OCc1ncn2c1CN(Cc1cnn(C)c1)CCC2 | -7.24% |
| O=S(=O)(NCc1cn2ccccc2n1)N1CCOCC1 | -38.6% |

— ChEMBL document CHEMBL4513216, “Probing the Open Global Health Chemical Diversity Library for Multistage-Active Starting Points for Next-Generation Antimalarials” (ACS Infect Dis, 2020)
